Target: TNPO2
Assay: pooled miR-30 sensor sort-seq; sequence = guide strand
Conditions: shRNA
Note: reference of the scale not given here.

Sequence | sensor-assay potency score (higher = more potent)
AATGTTGTTGAGACACTCCTGT | 0.856
TTGTTCTTGAGGATGAGGCCAC | -0.289
TGAGTCTTTGAGCAGCTGCAGG | -1.5
TTGACACCGATCATCATGCAGA | -0.349
TTCTCTAGAATTGCTGACCCAG | -0.678
AATCTTATAAAACATGTCCCGA | -0.983
TTTGAGCAGCTGCAGGACCTGC | -1.11
TTGAAGAACTGCAGGAACTTGG | -0.371
TTGTCTTCGTCCTTGAGCTCAT | 0.165
TCATCTTCTGACTTGAGTCTGG | 0.0435

Target: TOMM40L
Assay: as above
Conditions: shRNA

Sequence | sensor-assay potency score (higher = more potent)
TAGACGGTGCAGCTCATCGAAG | -1.14
TTATACCATAGAACACATCCAC | -0.126
TGTGGTAGTAACTTGCATGGGC | 1.17
TATACCATAGAACACATCCACC | -1.17
TAGTCTGTCATACCAGAGCATG | -1.7
TAAGAGGTAAAGAAGCTCCTTC | 0.51
TTACTATCCACCAAGCCTCTAA | -0.326
TACATCTTTGCATAGACGGTGC | 0.000587
TCTGATAGTCTGTCATACCAGA | -0.753
TTTCTCTAATGTTCAGACCTGG | -0.359
TACCAAATCCAGCACATCCAGG | -1.16
TTTGGAACCTCTGATAGTCTGT | 0.397

Target: TOP1MT
Assay: as above
Conditions: shRNA

Sequence | sensor-assay potency score (higher = more potent)
TATTCATGATCTAACATCCTCC | 0.13
TTGTCCACAAAGTATCTGTGGA | 0.0397
TTCTGAACGCTCTCGGTCCAAG | -1.34
TTGTTGTGTATTCATGATCTAA | -0.885
TCATTGAAGAAGTTCTTCCGGA | 0.332
TTTTGCTGTAGATCTTCTCCAC | 0.12
TTGTTCTCCTCCTTGTCCGTGG | -0.327
TTTTTCTTGGTGACCATCTAAA | -1.15
TTCTTCTCCAGGACACTCCTGG | 0.134
TTTGCCTGGATCTTCGTCTGGA | 0.141
TTGTAGGTCCGGAACACCTTGG | -0.571
TGTAGGATAAGATCTTAGCTGC | 0.167

Target: TP53I13
Assay: as above
Conditions: shRNA

Sequence | sensor-assay potency score (higher = more potent)
TCGGAAGTTTCTGTGCAGCCGT | -0.684
TCACTCTTGGTGACACCTGCGG | -0.664
TTCAGCACAGCAGCCACTGTGT | -0.771
TAGCCATACAAGCATAGGCCAG | -1.71
TTGAACAGACACAGCCCCCTGG | 0.146

From the OligoGym collection
